Results as given in PubChem BioAssay (NCATS).
A number with no mark means an inactive call. Records with an inconclusive call do not appear. Calls of active or inactive are those of the source. Unless noted, calls follow the shape of the dose curve; as a rule, active = well fitted curve in either direction with a large enough effect (not every such curve was filed as active); inconclusive = small, poorly fitted or top-dose-only effect, or another doubt; inactive = flat fitted curve, though single readings scatter.

Key:
[1] = molecular target: Lysosomal acid glucosylceramidase (Homo sapiens) (UniProt P04062); assay: Glucocerebrosidase-p2 (AID 348; in the data active = potency below about 10 µM; also: potency is read from the fitted curve at half-maximal effect); conditions: purified GBA, blue fluorogenic substrate, 40 min
Method in brief: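 Compounds titrated from 0.6 nM upwards against 0.2 nM enzyme in pH 5.9 citric acid/KH2PO4, taurocholate, tween-20; blue fluorogenic substrate 80 uM, 40 min room temperature, stopped and read Ex 365/Em 440 for AC50.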

[2] = AP1 Signaling Pathway (AID 357); conditions: ME-180 AP-1-bla reporter, EGF-induced, beta-lactamase ratio, 5 h; at 7.69 µM (top of the series) unless noted;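 also: ME-180 reporter cells stimulated with EGF at its EC50 level; % is scaled to controls: 0 for no effect and ±100 for the full control effect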
Method in brief: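 A ratiometric CCF4 readout (405 nm excitation; 460 and 530 nm emission) quantified AP-1-driven beta-lactamase in ME-180 cells after 5 h with compound and EC50 EGF; AC50 values were derived for activators and inhibitors.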

[3] = molecular target: Cytochrome P450 1A2 (Homo sapiens) (UniProt P05177); assay: p450-cyp1a2 (AID 410; calls by dose curve; also: potency is read from the fitted curve at half-maximal effect;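 as to activity change, negative = inhibition: -100% = full effect of reference inhibitor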); conditions: recombinant CYP1A2, luciferin-ME demethylation, luminescence; series mostly up to 11.4 µM
Method in brief: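 20nM CYP1A2 with 100uM Luciferin-ME (at Km) in 100mM KPO4; compound preincubated 10 min, NADPH regeneration added, 60 min at room temperature. Luciferin quantified by luminescence after detection reagent; normalized to 57 uM furafylline.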

[4] = NFAT Signaling Pathway (AID 444); conditions: Jurkat NFAT-bla M1, carbachol, beta-lactamase ratio, 5 h; at 7.69 µM (top of the series) unless noted;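 also: carbachol stimulus at about its EC50 of 1 µM final; % is scaled to controls: 0 for no effect and ±100 for the full control effect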
Method in brief: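 Jurkat cells carrying an NFAT-driven β-lactamase reporter and co-transfected muscarinic M1 receptor were treated with compound plus carbachol (1 uM final, an EC50 level) for 5 h at 37 °C. CCF4 loading followed for 1 h at RT; 460/530 nm ratio gave %activity.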

[5] = Stat Signaling Pathway (AID 446); conditions: ME-180 SIE beta-lactamase reporter, IL-6 stimulated, 5 h; at 7.69 µM (top of the series) unless noted;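 also: ME-180 cervical cancer cells given 40 pM IL-6 alongside compound; SIE-controlled beta-lactamase reporter measured as 460/530 nm FRET emission ratio; % is scaled to controls: 0 for no effect and ±100 for the full control effect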
Method in brief: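 ME-180 cells carrying a SIE-driven beta-lactamase reporter are stimulated with 40 pM IL-6 for 5 h at 37C in the presence of compound. The 460/530 nm FRET substrate ratio is read after 2.5 h at RT. Data are normalised to 300 pM IL-6 and to 125 nM JAK inhibitor controls.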

[6] = molecular target: Glucocorticoid receptor (Homo sapiens) (UniProt P04150); assay: GR-GFP Redistribution (AID 450;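 active = compounds whose dose series gives a full or clear partial fitted curve of increased nuclear translocation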; also: potency is read from the fitted curve at half-maximal effect); conditions: U2OS GR-GFP nuclear translocation, laser cytometry, 2 h
[7] = molecular target: Glucocorticoid receptor (Homo sapiens) (UniProt P04150); assay: GR-EFC Redistribution (AID 451; calls by dose curve; also: potency is read from the fitted curve at half-maximal effect); conditions: CHO-K1 GR-EFC translocation, beta-gal luminescence, 2 h
Method in brief: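 CHO-K1 cells stably expressing nuclear-localized β-gal enzyme acceptor and GR fused C-terminally to the enzyme donor fragment; ligand-driven nuclear translocation restores β-gal by complementation. Compounds titrated up to 46 uM final, 2 h at 37 °C; luminescence read.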

[8] = molecular target: Mitogen-activated protein kinase 10 (Mus musculus) (UniProt Q61831); assay: JNK3 AlphaScreen Assay (AID 530); conditions: JNK3 lysate, c-Jun phosphorylation; series mostly up to 11.4 µM;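 also: kinase came from lysate of stimulated human HepG2 cells; signal reports phosphorylation of biotinylated GST-cJun 1-79 at Ser73 with 10 µM ATP; % is scaled to controls: 0 for no effect and ±100 for the full control effect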
Method in brief: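 Inhibitors reduce antibody binding to phosphorylated biotin-cJun, lowering AlphaScreen luminescence. Lysates from HepG2 cells pre-activated by IL-1beta plus TNF-alpha supplied JNK3; compounds were titrated.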

[9] = molecular target: 3',5'-cyclic-AMP phosphodiesterase 4B (Homo sapiens) (UniProt Q07343); assay: qHTS Assay for Inhibitors of PDE-IV (AID 607; active = well fitted activation curve with a large enough effect in the main read-out, with a control signal flat, not every such curve was filed as active; also: % of control where 0% means no effect); conditions: HEK293 ACTOne CNG channel cells, membrane potential fluorescence; series mostly up to 22.9 µM
Method in brief: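 HEK293 ACTOne cells with CNG channel (1000/well), endogenous PDE4; membrane potential dye, compounds up to 22.9 uM final. Fluorescence Ex 535/Em 590; RO 20-1724 (100 uM final) as reference.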

Sequence of Glucocorticoid receptor (Homo sapiens) (P04150 whole entry, looked up, the tested form may be a part): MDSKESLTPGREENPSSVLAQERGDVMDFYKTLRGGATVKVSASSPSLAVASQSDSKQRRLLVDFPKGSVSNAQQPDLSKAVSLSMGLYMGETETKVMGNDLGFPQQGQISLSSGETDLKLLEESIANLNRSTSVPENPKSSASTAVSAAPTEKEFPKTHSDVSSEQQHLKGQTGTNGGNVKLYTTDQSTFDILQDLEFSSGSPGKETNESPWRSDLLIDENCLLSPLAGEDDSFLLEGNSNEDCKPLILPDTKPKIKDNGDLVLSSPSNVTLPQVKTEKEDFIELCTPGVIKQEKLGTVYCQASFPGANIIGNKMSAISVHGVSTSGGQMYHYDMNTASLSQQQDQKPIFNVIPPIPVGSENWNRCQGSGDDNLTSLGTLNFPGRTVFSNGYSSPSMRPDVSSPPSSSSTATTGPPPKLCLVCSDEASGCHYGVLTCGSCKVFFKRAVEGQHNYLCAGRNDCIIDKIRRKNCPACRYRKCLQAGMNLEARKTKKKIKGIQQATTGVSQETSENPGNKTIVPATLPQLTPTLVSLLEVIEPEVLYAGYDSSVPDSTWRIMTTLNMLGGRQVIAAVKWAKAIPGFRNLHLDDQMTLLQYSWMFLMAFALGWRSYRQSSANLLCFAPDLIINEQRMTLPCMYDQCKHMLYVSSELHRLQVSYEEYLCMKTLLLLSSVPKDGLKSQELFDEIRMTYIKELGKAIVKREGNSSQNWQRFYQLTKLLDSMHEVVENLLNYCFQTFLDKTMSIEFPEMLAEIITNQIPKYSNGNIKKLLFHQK
Sequence of Lysosomal acid glucosylceramidase (Homo sapiens) (P04062 whole entry, looked up): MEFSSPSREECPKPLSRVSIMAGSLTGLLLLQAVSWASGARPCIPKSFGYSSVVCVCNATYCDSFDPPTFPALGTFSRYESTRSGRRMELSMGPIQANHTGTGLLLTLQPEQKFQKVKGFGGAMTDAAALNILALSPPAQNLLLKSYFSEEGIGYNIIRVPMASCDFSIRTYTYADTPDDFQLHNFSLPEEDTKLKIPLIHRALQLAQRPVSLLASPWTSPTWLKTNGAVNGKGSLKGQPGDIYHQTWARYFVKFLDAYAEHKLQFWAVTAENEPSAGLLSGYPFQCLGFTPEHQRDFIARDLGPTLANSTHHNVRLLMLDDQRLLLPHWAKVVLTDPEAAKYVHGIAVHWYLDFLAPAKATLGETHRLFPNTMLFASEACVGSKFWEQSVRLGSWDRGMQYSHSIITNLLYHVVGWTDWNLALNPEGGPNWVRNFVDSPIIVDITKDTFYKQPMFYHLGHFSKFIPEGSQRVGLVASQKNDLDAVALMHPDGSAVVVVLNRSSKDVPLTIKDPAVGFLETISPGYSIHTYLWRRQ
Sequence of Cytochrome P450 1A2 (Homo sapiens) (P05177 whole entry, looked up): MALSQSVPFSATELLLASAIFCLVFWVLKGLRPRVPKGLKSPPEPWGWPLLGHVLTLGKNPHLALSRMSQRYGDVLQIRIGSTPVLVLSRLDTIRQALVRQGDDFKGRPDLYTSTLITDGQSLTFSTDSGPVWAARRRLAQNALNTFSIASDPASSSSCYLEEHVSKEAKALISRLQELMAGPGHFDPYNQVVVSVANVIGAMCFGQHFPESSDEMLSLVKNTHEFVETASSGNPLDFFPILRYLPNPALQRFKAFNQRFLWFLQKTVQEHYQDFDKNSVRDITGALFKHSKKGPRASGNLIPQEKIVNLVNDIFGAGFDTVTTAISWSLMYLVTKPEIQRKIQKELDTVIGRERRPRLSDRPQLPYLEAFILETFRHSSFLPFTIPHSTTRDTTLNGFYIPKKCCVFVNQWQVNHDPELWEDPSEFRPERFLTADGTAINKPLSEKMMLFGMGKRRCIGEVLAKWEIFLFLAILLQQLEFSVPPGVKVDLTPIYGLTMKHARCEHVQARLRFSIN
Sequence of 3',5'-cyclic-AMP phosphodiesterase 4B (Homo sapiens) (Q07343 whole entry, looked up): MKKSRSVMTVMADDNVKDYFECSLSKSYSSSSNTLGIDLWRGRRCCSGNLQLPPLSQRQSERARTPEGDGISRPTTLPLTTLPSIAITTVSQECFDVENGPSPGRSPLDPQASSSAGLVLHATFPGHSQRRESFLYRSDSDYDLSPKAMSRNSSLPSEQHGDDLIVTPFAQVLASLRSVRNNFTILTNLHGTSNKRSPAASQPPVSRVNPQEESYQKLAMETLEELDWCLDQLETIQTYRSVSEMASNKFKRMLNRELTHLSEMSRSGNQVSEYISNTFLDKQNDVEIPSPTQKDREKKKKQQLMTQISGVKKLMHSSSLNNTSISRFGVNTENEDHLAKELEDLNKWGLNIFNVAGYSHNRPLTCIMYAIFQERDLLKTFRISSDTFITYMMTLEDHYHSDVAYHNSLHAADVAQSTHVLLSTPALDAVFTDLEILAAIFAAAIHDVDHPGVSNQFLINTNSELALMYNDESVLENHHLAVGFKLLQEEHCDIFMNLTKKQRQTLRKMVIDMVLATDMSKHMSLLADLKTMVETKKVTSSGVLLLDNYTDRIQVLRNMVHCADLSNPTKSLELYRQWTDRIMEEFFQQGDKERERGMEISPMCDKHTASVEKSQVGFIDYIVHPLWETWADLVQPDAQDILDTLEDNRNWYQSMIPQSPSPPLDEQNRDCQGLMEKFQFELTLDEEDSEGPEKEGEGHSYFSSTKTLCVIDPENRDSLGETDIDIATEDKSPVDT

Compound | Potency [1] | activity change, negative = inhibition [2] [%] | Potency [3] | activity change, negative = inhibition [4] [%] | activity, negative = inhibition [5] [%] | Potency [6] [µM] | Potency [7] [µM] | Potency [8] | Potency [9] | activity change, negative = inhibition [3]
C[N+](C)(C)c1ccc([C@H](N)C(=O)O)cc1 | > 11.4 µM | -0.163 | inactive | -21.6 | 0.0481 | > 46 | > 9.22 | inactive | inactive | 
CN(CC(=O)O)CC(=O)O | > 11.4 µM | -6.97 |  | 11.1 | 2.4 | > 46 | > 9.22 | inactive | inactive | -5.9% [at 2.29 µM]
c1ccc(CCNc2ccccn2)nc1 | > 11.4 µM | -8.73 | 5.01 µM (active) | 2.35 | -1.9 | > 46 | > 9.22 | inactive | inactive | 
Nc1nc(N)c2nn(-c3ccc(C(=O)O)cc3)nc2n1 | > 11.4 µM | -3.5 |  | 6.6 | -0.747 | > 46 | > 9.22 | inactive | inactive | -13.4% [at 2.29 µM]
O=C(O)CCNc1ccccc1C(=O)O | > 11.4 µM | -0.595 | inactive | 4.52 | 6.23 | > 46 | > 9.22 | inactive | inactive | 
O=S(=O)(c1ccc(Br)cc1)N1CCN(S(=O)(=O)c2ccc(Br)cc2)CC1 | > 11.4 µM | 14.8 | inactive | -0.352 | 5.43 | > 46 | > 9.22 | inactive | inactive | 
CC1=C[N+](=O)c2ccccc2[N+]1=O | > 11.4 µM | 5.1 | 6.31 µM (active) | 13.8 | 0.919 | > 46 | > 9.22 | inactive | inactive | 
CN(C)CCSCCO | > 11.4 µM | 7.7 |  | 2.29 | 9.73 | > 46 | > 9.22 | inactive | inactive | -14.3% [at 2.29 µM]
Clc1ccccc1C(Nc1cnccn1)Nc1cnccn1 | > 11.4 µM | 8.81 |  | 6.25 | -2.8 | > 46 | > 9.22 | inactive | inactive | -18% [at 2.29 µM]
NNC(=O)[C@@H](O)[C@H](O)[C@H](O)CO | > 11.4 µM | 2.85 | inactive | 10.5 | 2.62 | > 46 | > 9.22 | inactive | inactive | 
Nc1ccn([C@@H]2O[C@H](COC(=O)C34CC5CC(CC(C5)C3)C4)[C@@H](O)[C@@H]2O)c(=O)n1 | > 11.4 µM | 9.17 |  | 16.8 | -0.882 | > 46 | > 9.22 | inactive | inactive | -18.7% [at 2.29 µM]
Nc1nc(N)[n+]([O-])c(N)c1NCO | > 11.4 µM | 7.34 | inactive | 9.37 | 7 | > 46 | > 9.22 | inactive | inactive | 
C[N+]1(CCCC[N+]2(C)CCCCCCC2)CCCCCCC1 | > 11.4 µM | 0.612 |  | -24.9 | -6.69 | > 46 | > 9.22 | inactive | inactive | -10.4% [at 2.29 µM]
CC(C)[C@@H](C)/C=C\[C@@H](C)[C@@H]1CC[C@H]2C3=CC=C4C[C@@H](O)CC[C@]4(C)[C@H]3CC[C@]21C | > 11.4 µM | -3.49 | inactive | 25.1 | -5.31 | > 46 | > 9.22 | inactive | inactive | 
CC12CC[C@@H]3c4ccc(OP(=O)(O)O)cc4CCC3C1CCC2=O (some centres undefined) | > 11.4 µM | 2.65 |  | 10.4 | -5.93 | > 46 | > 9.22 | inactive | inactive | -13.4% [at 2.29 µM]
Nc1nc(N)nc(CCCc2nc(N)nc(N)n2)n1 | > 11.4 µM | -5.42 | inactive | 6.45 | 1.14 | > 46 | > 9.22 | inactive | inactive | 

Compound | Potency [1] | activity change, negative = inhibition [2] [%] | Potency [3] | activity change, negative = inhibition [4] [%] | activity, negative = inhibition [5] [%] | Potency [6] [µM] | Potency [7] [µM] | Potency [8] | Potency [9] | activity change, negative = inhibition [3]
NS(=O)(=O)c1ccc(N=Nc2ccc[nH]c2=O)cc1 | 3.95 µM (active) | -1.61 | 0.501 µM (active) | -25.2 | -6.14 | > 46 | > 9.22 | inactive | inactive | 
CCN=C(N)CSS(=O)(=O)O | > 11.4 µM | 9.8 | inactive | -7.3 | -20 | > 46 | > 9.22 | inactive | inactive | 
CC(C)(C)c1ccc(OC(=O)Nc2ccc(O)c(C(=O)O)c2)cc1 | > 11.4 µM | -0.0209 |  | 6.49 | 0.0223 | > 46 | > 9.22 | inactive | inactive | 6.5% [at 2.29 µM]
O=C(O)c1cc(N=Cc2ccccc2O)cc(C(=O)O)c1 | > 11.4 µM | -3.29 | inactive | 17.2 | -4.46 | > 46 | > 9.22 | inactive | inactive | 
Nc1ccc(N=Nc2c(S(=O)(=O)O)cc3ccccc3c2S(=O)(=O)O)cc1 | > 11.4 µM | -5.64 |  | 11.9 | 6.7 | > 46 | > 9.22 | inactive | inactive | -20.9% [at 2.29 µM]
Cc1ccc(S(=O)(=O)NC(=O)Nc2ncn[nH]2)cc1 | > 11.4 µM | 3.19 |  | 13 | 0.243 | > 46 | > 9.22 | inactive | inactive | -21.5% [at 2.29 µM]
N[C@@H](CSCc1ccc(I)cc1)C(=O)O | > 11.4 µM | -1.51 |  | 0.82 | 10.1 | > 46 | > 9.22 | inactive | inactive | -12% [at 2.29 µM]
NCc1ccc(C(=O)O)cc1 | > 11.4 µM | 3.17 |  | 6.92 | -2.22 | > 46 | > 9.22 | inactive | inactive | -4.8% [at 2.29 µM]
CC(C)Cn1cnc2c(Sc3c([N+](=O)[O-])ncn3C)nc(N)nc21 | > 11.4 µM | -3.59 |  | -13.9 | 11.4 | > 46 | > 9.22 | inactive | inactive | 8.1% [at 2.29 µM]
Nc1nc(-c2ccc3ccccc3c2)cc(-c2cc(-c3ccc4ccccc4c3)nc(N)n2)n1 | > 11.4 µM | -3.27 | 0.501 µM (active) | 9.25 | 6.54 | > 46 | > 9.22 | inactive | inactive | 
O=[N+]([O-])c1nccn1C[C@H](O)CN1CCCCC1 | > 11.4 µM | 21.1 | inactive | 0.912 | 6.06 | > 46 | > 9.22 | inactive | inactive | 
CS(=O)(=O)N(CC(=O)O)Cc1ccccc1 | > 11.4 µM | 13.2 | inactive | 14.9 | 10.2 | > 46 | > 9.22 | inactive | inactive | 
Cc1cc(C)nc(SCCc2cccc[n+]2C)n1 | > 11.4 µM | -4.14 |  | -24.4 | 6.72 | > 46 | > 9.22 | inactive | inactive | -18.6% [at 2.29 µM]
CN(C)CCCCN1CCc2c(n(C)c3ccccc23)C1=O | > 11.4 µM | 14 |  | 5.6 | 3.15 | > 46 | > 9.22 | inactive | inactive | -14.1% [at 2.29 µM]
NCCc1nc(-c2nc(C(=O)O)cs2)cs1 | > 11.4 µM | -1.29 | inactive | -25.9 | -10 | > 46 | > 9.22 | inactive | inactive | 
